Assay outcomes from PubChem BioAssay.
LASV entry inh – inhibitors of Lassa virus binding or cell entry; Lassa virus pseudotype entry inhibition, cell reporter; Potency, µM (titrated, usually from 37.9 µM), usual class: inhibitors; AID 540256; 1.2% of 300,000 active; calls by dose curve; tested in HEK293 cells; further: nearly all actives have a fitted effect of over 50% in size
Vaccinia Venus – vaccinia inhibition (Venus reporter); Potency, µM (titrated, usually from 36.5 µM), most hits filed as inhibitors; Vaccinia virus Venus reporter expression, fluorescence; 0.46% of 330,000 active; calls by dose curve; tested in A549 cells; further: nearly all actives have a fitted effect of over 30% in size
MARV entry inh – inhibitors of Marburg virus binding or cell entry | Marburg virus pseudotyped entry inhibition, cell reporter | Potency, µM (series often up to 37.8 µM), most hits filed as inhibitors | 1.8% of 300,000 active; calls by dose curve; tested in HEK293 cells
HCV inhibitor – HCV inhibition; Huh7.5.1 HCVcc-Cre infection, luciferase reporter, 44 h; Potency, µM (highest dose often 41.8 µM), most hits filed as inhibitors; 3.4% of 340,000 active; active means well fitted inhibition curve with a large enough effect; inconclusive means small, poorly fitted or top-dose-only effect, or another doubt; inactive means no such curve, though single readings can be large or run the other way
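Cells (1,000/well) were plated 4 h before compound, then infected with HCVcc-Cre virus (~0.5 moi). After 44 h further culture, infection was read as luciferase luminescence following a 15 min substrate incubation at room temperature.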
Vaccinia mCherry – vaccinia inhibition (mCherry reporter) | Vaccinia virus mCherry reporter infection, fluorescence | Potency, µM (top dose mostly 36.5 µM), most hits filed as inhibitors | 0.63% of 310,000 active | AID 720579; calls by dose curve; tested in A549 cells; further: nearly all actives have a fitted effect of over 35% in size
HCMV inh – inhibitors of human cytomegalovirus. HFF cells, HCMV-luciferase reporter, 72 h; stronger effect = lower value. activity change, negative = inhibition, % at 57.5 µM. 4.5% of 410,000 active. AID 1259415; in the data active means activity change below about -60%; inconclusive means no clear call, values can overlap the other calls; inactive means above about -39%
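Human foreskin fibroblasts infected with luciferase-reporter HCMV at MOI 1 PFU/cell, compounds at two doses. Luciferase measured 72 h post infection; normalized to buffer-only basal and Salinomycin (10uM) controls.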
Of the large screens only hits and unclear results are named; the others gave an inactive call. Rows were chosen to be rich in hits. Some 7.8% of all compounds tested hit in one or more screens of this group.

CSc1ccc(CNC(=O)C2CCN(c3nnc(-n4cccc4CNc4ccc(C)cc4)s3)CC2)cc1	none (no result: LASV entry inh, HCV inhibitor)
O=c1c(Cl)c(Cl)cnn1Cc1ccccc1Cl	LASV entry inh 13µM, Vaccinia Venus inconclusive, MARV entry inh 6.5µM, HCV inhibitor 2.8µM, Vaccinia mCherry inconclusive, HCMV inh -101
COc1cc(CCNC2=CC(=O)c3ncccc3C2=O)ccc1O	LASV entry inh inconclusive, Vaccinia Venus 10µM, MARV entry inh inconclusive, HCV inhibitor inconclusive, Vaccinia mCherry 10µM
COc1ccc(OC)c(NC(=O)c2ccc(-c3nc(CSc4ccccc4)c(C)o3)cc2)c1	none (no result: MARV entry inh, HCV inhibitor)
CCOC(=O)N1CCC(NC(=O)CSCc2nc(-c3ccc(C)cc3)oc2C)CC1	HCV inhibitor inconclusive, HCMV inh -63 (no result: LASV entry inh, Vaccinia Venus, MARV entry inh, Vaccinia mCherry)
O=C(/C=C/c1ccc([N+](=O)[O-])cc1)c1ccccc(=O)c1O	LASV entry inh inconclusive, MARV entry inh inconclusive, HCV inhibitor 7.9µM, Vaccinia mCherry inconclusive, HCMV inh -95
O=S(=O)(c1ccc(Cl)cc1)N1CCC(O)(CN2CCN(Cc3ccccc3)CC2)CC1	Vaccinia Venus inconclusive, MARV entry inh inconclusive, HCV inhibitor 13µM, Vaccinia mCherry inconclusive
COCc1ccc(CN2CCOc3c(cc(-c4cc(C)c5cccc(OC)c5n4)cc3OC)C2)o1	none (no result: LASV entry inh, MARV entry inh, HCV inhibitor, HCMV inh)
CCC1CCC2(CC1)NC(=O)N(CC(=O)Nc1cccc(S(=O)(=O)N(C)c3ccccc3)c1)C2=O (stereo unspecified)	HCV inhibitor 8.91µM (no result: LASV entry inh, Vaccinia Venus, MARV entry inh, Vaccinia mCherry)
COc1cccc(C(C)(O)c2nc(-c3ccc4c(c3)OCO4)cs2)c1 (stereo unspecified)	none (no result: LASV entry inh, MARV entry inh, HCV inhibitor)
CC(C)c1nc2ccc(C(=O)NC(C)c3ccccc3)cc2o1 (stereo unspecified)	none (no result: MARV entry inh, HCV inhibitor)
COC(=O)c1ccc(OC)c(CN2C(=O)N(c3ccc(C(C)=O)cc3)S(=O)(=O)c3ccccc32)c1	LASV entry inh inconclusive, HCMV inh inconclusive (no result: MARV entry inh, HCV inhibitor)
Cc1cc(Nc2cccc(C(F)(F)F)c2)n2nc(C)nc2n1	Vaccinia Venus 10µM, MARV entry inh inconclusive (no result: Vaccinia mCherry)
COc1ccc(CNC(=O)CSCc2cnn(-c3ccccc3)c2-n2cccc2)cc1OC	LASV entry inh inconclusive, Vaccinia Venus inconclusive, MARV entry inh inconclusive, Vaccinia mCherry inconclusive, HCMV inh -80 (no result: HCV inhibitor)
Cc1nnsc1C(=O)N/N=C/c1ccc2ccccc2c1O	LASV entry inh inconclusive, Vaccinia Venus inconclusive, MARV entry inh inconclusive, HCV inhibitor inconclusive, Vaccinia mCherry 2.24µM, HCMV inh -99.6
CCc1c(C)sc(NC(=O)c2cc(-c3cc(OC)ccc3OC)on2)c1C#N	MARV entry inh inconclusive, HCV inhibitor inconclusive, HCMV inh -68 (no result: Vaccinia Venus, Vaccinia mCherry)
CCCn1nc(NC(=O)c2cccs2)c2cc3ccccc3nc21	LASV entry inh inconclusive, MARV entry inh inconclusive, HCV inhibitor 11.2µM (no result: Vaccinia Venus, Vaccinia mCherry)
COC(=O)c1ccc2c(c1)N(CC(=O)Nc1ccc(C)cc1Cl)C(=O)c1ccccc1S2	LASV entry inh inconclusive (no result: MARV entry inh, HCV inhibitor)
O=S(=O)(Nc1ccc2c(c1)nc1n2CCN(Cc2ccccc2)C1)c1ccc(Cl)cc1	HCV inhibitor 11.2µM (no result: Vaccinia Venus, Vaccinia mCherry)
C=C1CC[C@@H]2[C@](C)(CO)[C@H](O)CC[C@@]2(C)[C@@H]1C/C=C1/C(=O)OCC1O (stereo partly specified)	HCMV inh -77 (no result: LASV entry inh, MARV entry inh)
CC1=NOC(=O)/C1=C/c1ccc(N(C)C)cc1	none (no result: Vaccinia Venus, Vaccinia mCherry)
COc1ccccc1/C=C1\SC(=S)N(CCC(=O)N2CCCCC2CCO)C1=O (stereo unspecified)	MARV entry inh inconclusive, HCV inhibitor inconclusive, HCMV inh -77
C[C@@H]1O[C@@H](OC[C@H]2O[C@@H](Oc3c(-c4ccc(OCCO)c(OCCO)c4)oc4cc(OCCO)cc(O)c4c3=O)[C@H](O)[C@@H](O)[C@@H]2O)[C@H](O)[C@H](O)[C@H]1O	none (no result: LASV entry inh, MARV entry inh, HCV inhibitor, HCMV inh)
O=C(CCl)NCCCCCCCCCNC(=O)CCl	LASV entry inh inconclusive, Vaccinia Venus 5.6µM, MARV entry inh 8.9µM, HCV inhibitor inconclusive, Vaccinia mCherry 14µM, HCMV inh -100
Cc1c(C(=O)O)sc2nc(-c3cccs3)cc(C(F)(F)F)c12	none
COc1ccccc1-c1c(C)nn2c(-c3ccccc3)cc(C)nc12	LASV entry inh inconclusive, Vaccinia Venus inconclusive, MARV entry inh inconclusive, HCV inhibitor 5.01µM, HCMV inh -68.1
COc1ccccc1NS(=O)(=O)c1cc(NC(=O)C(C)(C)C)ccc1N1CCOCC1	HCV inhibitor inconclusive
O=C(Nc1nc(-c2ccccc2)cs1)c1ccc(S(=O)(=O)N2CCc3ccccc32)cc1	LASV entry inh inconclusive, Vaccinia Venus inconclusive, MARV entry inh inconclusive, HCV inhibitor 10µM, HCMV inh -77
COC(=O)c1ccc(NC(=O)C2C3C=CC(C3)C2C(=O)O)cc1 (stereo unspecified)	HCMV inh -98.2 (no result: LASV entry inh, Vaccinia Venus, MARV entry inh, Vaccinia mCherry)
CCCCNC(=O)CSc1nc2ccccc2c(=O)n1CC1COc2ccccc2O1 (stereo unspecified)	HCV inhibitor 2.8µM (no result: Vaccinia Venus, Vaccinia mCherry)
CC(=O)OC[C@H]1O[C@H](CC=NOCC[C@@H]2C=C[C@@H](OC(C)=O)[C@@H](COC(C)=O)O2)C=C[C@@H]1OC(C)=O	none (no result: LASV entry inh, Vaccinia Venus, HCV inhibitor, Vaccinia mCherry, HCMV inh)
CCOc1ccc(-c2csc(NC(=O)c3ccc(S(=O)(=O)N4CCc5ccccc5C4)cc3)n2)cc1	none (no result: Vaccinia Venus, Vaccinia mCherry)
COc1cc(OC)c(N(C)S(=O)(=O)c2cccc(C(=O)Nc3nccs3)c2)cc1Cl	LASV entry inh inconclusive, MARV entry inh 8.9µM, HCV inhibitor inconclusive, HCMV inh inconclusive
CC1CCC2(CC1)NC(=O)N(CC(=O)Nc1cccc(S(=O)(=O)N3CCOCC3)c1)C2=O (stereo unspecified)	none (no result: LASV entry inh, MARV entry inh)
O=[N+]([O-])c1cccc(CN2CCN(Cc3ccc(Br)cc3)CC2)c1	HCV inhibitor 22.4µM, HCMV inh -73.5 (no result: LASV entry inh, Vaccinia Venus, MARV entry inh, Vaccinia mCherry)
O=[N+]([O-])c1cc(S(=O)(=O)NCCN2CCOCC2)ccc1Sc1nnnn1-c1ccccc1	Vaccinia Venus inconclusive, MARV entry inh 16.4µM, HCV inhibitor inconclusive, Vaccinia mCherry inconclusive, HCMV inh -89.3
CCN1CCN(C2=C(NS(=O)(=O)c3ccccc3)C(=O)c3ccccc3C2=O)CC1	HCV inhibitor 11µM, HCMV inh -62 (no result: LASV entry inh, Vaccinia Venus, MARV entry inh, Vaccinia mCherry)
COc1cccc(-c2n[nH]c3ccnc(-c4cccc(C(C)=O)c4)c23)c1	none (no result: LASV entry inh, Vaccinia Venus, MARV entry inh, HCV inhibitor, Vaccinia mCherry)
COc1ccccc1[C@H]1/C(=C(\O)c2ccc(C)cc2)C(=O)C(=O)N1CCN1CCOCC1	none (no result: LASV entry inh, Vaccinia Venus, HCV inhibitor, Vaccinia mCherry, HCMV inh)
Cc1ccc(Cn2nc(C)c(NC(=O)CSc3nc4c(c(C(F)(F)F)n3)CCc3ccccc3-4)c2C)cc1	HCV inhibitor inconclusive, HCMV inh inconclusive
Cc1cc(C)[n+](C)c2ccccc12	none (no result: LASV entry inh, MARV entry inh, HCV inhibitor, HCMV inh)
CCOC(=O)CNC(=O)CSc1ncnc2c1nnn2-c1ccc(F)cc1	HCMV inh -68 (no result: Vaccinia mCherry)
CCNC(=S)NN=C1c2ccccc2-c2ccccc21	HCV inhibitor 15.8µM
CCCCOC(=O)Cn1c(-c2ccccc2)nc2ccccc2c1=O	HCMV inh -76
Cc1cc(N2CCN(Cc3ccccc3)CC2)n2nc(C)c(-c3ccccc3)c2n1	HCV inhibitor inconclusive, HCMV inh inconclusive (no result: Vaccinia Venus, Vaccinia mCherry)
CCOc1cccc(-c2nn(-c3ccccc3)cc2/C=C(/C#N)C(=O)NCCCn2ccnc2)c1	LASV entry inh inconclusive, Vaccinia Venus inconclusive, MARV entry inh inconclusive, HCV inhibitor 18µM, Vaccinia mCherry inconclusive, HCMV inh inconclusive
Cc1ccc(Cl)c(NC(=O)CCl)c1Cl	LASV entry inh inconclusive, Vaccinia Venus inconclusive, MARV entry inh 6.31µM, Vaccinia mCherry inconclusive, HCMV inh inconclusive
COc1ccc2nc(NC(=O)c3ccoc3C)sc2c1	MARV entry inh inconclusive, HCV inhibitor 14.1µM
O=S(=O)(NCCN1CCOCC1)c1ccc2ccccc2c1	none (no result: LASV entry inh, Vaccinia Venus, MARV entry inh, Vaccinia mCherry)
C#CCN1C=CC(=O)[C@@H](O)[C@H]1c1ccccc1Br	HCV inhibitor 5.62µM (no result: LASV entry inh, MARV entry inh)
